# L3MBTL1 block: L3MBTL1 (human) inhibition; Q9Y468; AlphaScreen L3MBTL1–H3K9me1 peptide binding; Potency, µM (top dose mostly 57.1 µM), inactives show at the highest dose activity, negative = inhibition, actives largely listed as inhibitors; 230,000 compounds, 0.66% hits; AID 485360; further: on the % scale 0 is the no-effect control and ±100 the full control effect; nearly all actives have a fitted effect of over 60% in size
#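 First, the protein-peptide complex forms for 30 min at room temperature (L3MBTL1 50 nM, biotinylated H3K9me1 peptide 75 nM). Next, compounds are pin-transferred and incubated 30 min. Finally, AlphaScreen beads are added and read after 30 min.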
# HP1b chromo inh: HP1-beta chromodomain-methylated histone interaction inhibition; P83916; AlphaScreen HP1-beta / biotin-H3K9me3 peptide binding; Potency, µM (highest dose often 114 µM), without a hit: at the top dose activity change, negative = inhibition, hits mostly inhibitors; 390,000 compounds, 0.56% hits; AID 540317; further: nearly all actives have a fitted effect of over 70% in size
# Target sequence (P83916 whole entry, looked up): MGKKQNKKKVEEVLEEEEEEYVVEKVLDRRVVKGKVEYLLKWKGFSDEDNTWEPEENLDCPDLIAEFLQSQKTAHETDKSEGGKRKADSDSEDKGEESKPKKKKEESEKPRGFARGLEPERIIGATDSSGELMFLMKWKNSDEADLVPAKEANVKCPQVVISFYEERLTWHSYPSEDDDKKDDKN
#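 Compound inhibition of the preformed complex between 50 nM HP1-beta and 50 nM biotinylated H3K9me3 peptide was read by AlphaScreen. Buffer was PBS pH 7.4 with 0.01% Tween-20. Incubations ran 30 min at room temperature, with 10 ug/mL donor/acceptor beads.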
# JMJD2A Tudor: inhibitors of human JMJD2A Tudor domain; AlphaScreen JMJD2A-Tudor / H3K4me3 peptide binding; AID 504339; 390,000 compounds, 4.4% hits; Potency, µM (titrated, usually from 114 µM), without a hit: at the highest dose activity change, negative = inhibition, hits mostly inhibitors; further: on the % scale 0 is the no-effect control and ±100 the full control effect; nearly all actives have a fitted effect of over 50% in size
# G9a block: inhibitors of human histone lysine methyltransferase G9a. G9a H3K9 monomethylation, AlphaScreen, 2 h. Potency, µM (titrated, usually from 102 µM), for inactives: at the top dose activity, negative = inhibition, usual class: inhibitors. 350,000 compounds, 8.8% hits; further: on the % scale 0 is the no-effect control and ±100 the full control effect; nearly all actives have a fitted effect of over 75% in size
# Target sequence (Q96KQ7 913-1193 limits assumed): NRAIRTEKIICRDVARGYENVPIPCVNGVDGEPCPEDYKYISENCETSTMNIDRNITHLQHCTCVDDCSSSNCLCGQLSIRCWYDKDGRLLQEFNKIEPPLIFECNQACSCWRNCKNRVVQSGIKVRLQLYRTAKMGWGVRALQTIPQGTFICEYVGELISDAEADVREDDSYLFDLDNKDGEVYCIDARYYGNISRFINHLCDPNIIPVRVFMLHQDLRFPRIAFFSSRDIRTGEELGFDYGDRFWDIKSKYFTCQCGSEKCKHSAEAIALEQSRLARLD
#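 AlphaScreen read-out: biotin-H3K9 peptide (500 nM) methylation by 20 nM enzyme with 20 uM SAM, 2 h at room temperature after 15 min compound preincubation; anti-monomethyl H3K9 antibody plus donor/acceptor beads, 10 min dark.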
# BAZ2B block: blocks human BAZ2B; Q9UIF8; AlphaScreen BAZ2B-H3K14Ac peptide displacement; Potency, µM (titrated, usually from 114 µM), without a hit: at the highest dose activity change, negative = inhibition, most hits filed as inhibitors; 360,000 compounds, 4.4% hits; AID 504333; further: on the % scale 0 is the no-effect control and ±100 the full control effect; nearly all actives have a fitted effect of over 60% in size
#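 AlphaScreen luminescence quantifies BAZ2B engagement of H3K14Ac peptide; the protein and biotinylated peptide are both at 50 nM final, buffer PBS pH 7.4 with 0.01% Tween-20, all steps at room temperature.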
# * hit, by the source's call; ? = inconclusive; . = no result given; ! = not confirmed by another sample; [ ] = another dose, or the depositor's remark. An excerpt weighted towards active compounds, which were near 11% of everything screened. The call rests on the fitted dose curve; in most records, active means well fitted inhibition curve with a large enough effect; inconclusive means small, poorly fitted or top-dose-only effect; inactive means no such curve, though single readings can be large or run the other way. Potency means the concentration at half of the fitted maximal effect.
SMILES,L3MBTL1 block,HP1b chromo inh,JMJD2A Tudor,G9a block,BAZ2B block
Cc1cc2c(s1)c1cnn(Cc3ccc(C)c(F)c3)c(=O)c1n2C,.,.,-32%,.,.
CCN(Cc1ccccc1)C(=O)CSc1nncn1C,3%,28%,-23%,56µM*,?
CCOc1ccccc1-c1nc(Cn2c(=O)cc(C)c3c(C)nn(-c4ccccc4)c32)c(C)o1,.,20%,-10%,4%[59 µM],-18%
CC1CCCN(CCCCOc2cccc(Br)c2)C1 (stereo unspecified),-11%,-14%,50µM*,?,50µM*
O=[N+]([O-])c1ccc(Cl)c(/C=N/N2CCN(c3ccccc3)CC2)c1,-18%,?,10µM*,32µM*,11µM*
N#Cc1c(NC(=O)CSc2nnc(-c3ccco3)n2-c2ccccc2)sc2c1CCC2,.,10%,-15%,?,-28%
Cc1ccc(S(=O)(=O)C(CNC(=O)C(=O)NCc2ccccc2C)c2cccs2)cc1 (stereo unspecified),.,13%,-18%,4%[59 µM],-3%
CCc1nnc(NC(=O)CSc2nc3c([nH]c4ccccc43)c(=O)n2-c2ccc(Cl)cc2)s1,.,16%[57 µM],-7%,18%[59 µM],-1%
COc1ccccc1OCCNc1nc2c(c(=O)n(C)c(=O)n2C)n1C,2%,-21%,22µM*,19%[59 µM],12%
O=C1c2cccnc2C(Nc2ccc(Br)cc2)N1Cc1cccs1 (stereo unspecified),.,9%,?,50µM*,.
COc1cccc(C(=O)Nc2nnc(S(=O)(=O)N3CCCc4ccccc43)s2)c1,.,-20%,-33%,?,?
COc1cccc(C2C(C(=O)c3cc4ccccc4o3)=C(O)C(=O)N2c2cc(C)on2)c1OC (stereo unspecified),-4%,2%,?,45µM*,-28%
O=C(Nc1ccc(-c2csnn2)cc1)C1CC1,-7%,38%,5%,26%,-13%
CCOC(=O)C1=C(C)N=c2s/c(=C\c3ccc(OCC(=O)O)cc3)c(=O)n2C1c1ccc(Cl)cc1 (stereo unspecified),?,40µM*,20µM*,.,7.9µM*
Cc1cc(C=C2C(=O)c3ccccc3C2=O)c(C)n1-c1ccccc1,-7%,16%,-22%,-11%,-5%
CCN/N=C(\Cc1nc2ccccc2[nH]1)c1ccccc1,-2%,31%,-31%,16%,-7%
Cc1ccc(Cl)cc1NC(=O)CN1C(=O)C(C)(C)c2cc(S(=O)(=O)N3CCCCC3)ccc21,.,6%[57 µM],-17%,0%[59 µM],-13%
O=C(COC(=O)Cc1ccc(Cl)cc1)Nc1ccc2[nH]c(=O)[nH]c2c1,28%,15%,-9%,50µM*,?
C[C@]12CC[C@@H]3c4ccc(O)cc4CC[C@H]3[C@@H]1CC[C@@H]2O,-1%,24%,-24%,20µM*!,-36%
O=C(NCc1ccccc1)c1ccc(/C=N/O)nc1,-6%,20%,7.9µM*,10µM*,56µM*
O=[N+]([O-])c1ccc(NNC(=S)Nc2ccc(F)cc2)cc1,-6%,?,50µM*,?,45µM*
COc1ccccc1CN1CCN(C(=O)c2cccc3ccccc23)CC1,.,?,20µM*,.,.
Cc1ccc(N2CCN(CC(O)COc3ccccc3)CC2)cc1 (stereo unspecified),1%,14%,-25%,-19%,?
Cc1ccc2nc(/C(C#N)=C\c3ccc(N4CCCCC4)c([N+](=O)[O-])c3)[nH]c2c1,.,?,5.6µM*,14µM*,45µM*
Cc1ccc(CSc2nc3cccnc3n2Cc2ccc(C(=O)NC3CCCCC3)cc2)cc1,.,27%,-11%,4%[59 µM],-2%
SMILES,L3MBTL1 block,HP1b chromo inh,JMJD2A Tudor,G9a block,BAZ2B block
CCC(=O)c1ccc(Oc2ccc(C(=O)c3ccc(C)cc3)cc2[N+](=O)[O-])cc1,-3%,-7%,-15%,-50%[59 µM],-29%
O=C(/C=C/c1ccc(O)c(O)c1)c1ccc(S(=O)(=O)N2CCCCCC2)cc1,?,40µM*,?,5µM*,35µM*
CCN1C(=O)[C@H]2[C@@H](c3ccc(Cl)cc3)N3C(=O)CN(CC4CC4)C(=O)[C@@]3(Cc3ccccc3)[C@H]2C1=O,2%,37%,1%,71µM*,-25%
CN(C)c1ccc(CN(C(=O)C2COc3ccccc3O2)C2CCS(=O)(=O)C2)cc1 (stereo unspecified),-23%,-6%,?,45µM*,56µM*
COc1cc(/C=N/NC(=O)c2cccnc2)cc(Br)c1O,-2%,7%,-21%,?,?
C/C(=N\NC(=O)c1ccccc1F)c1ccc2c(c1)Nc1ccccc1S2,-7%,17%,-19%,?,-1%
COc1cc(C2CC(=O)N(Cc3ccc(F)cc3)c3ccccc3S2)cc(OC)c1OC (stereo unspecified),.,20%,-17%,-27%[59 µM],?
CCCn1c(N)c(C(=O)CN(C)CC(=O)Nc2ccc(C)cc2)c(=O)[nH]c1=O,-5%,33%,22µM*,45µM*,9%
CC(=O)NC(CC(=O)NCCc1ccccc1)c1ccccc1 (stereo unspecified),.,22%,-10%,6%,-1%
COc1ccc(C2CC(c3ccc4ccccc4c3)=NN2C(=O)CSc2ncccn2)cc1 (stereo unspecified),-11%,17%,-22%,40µM*,-1%
COC(=O)C(CC(=O)c1ccc(Br)cc1)n1nc(C)cc1C (stereo unspecified),15%,-8%,-13%,.,?
CC(C)C(CC(=O)NCc1ccco1)c1ccco1 (stereo unspecified),-15%,10%,-28%,40µM*,?
COc1ccccc1NS(=O)(=O)c1cc(NC(=O)c2ccncc2)ccc1N1CCCC1,-17%,?,-36%,7.9µM*,.
COc1ccc(CNC(=O)COC(=O)c2cc(-c3ccco3)nc3ccccc23)cc1,.,.,.,10µM*,50µM*
CCCCC(CC)CO (stereo unspecified),-8%,9%,-15%,.,.
Cc1ccc(/C=N/NC(=O)c2cc(-c3ccncc3)nc3ccccc23)o1,.,27%,-34%,45µM*,?
Cc1cc(C)c(NC(=O)CN2CCN3CCCC3C2)c(C)c1 (stereo unspecified),-10%,18%,-10%,11µM*,-6%
CCOC(=O)c1sc(NC(=O)CSc2nc3ccccc3s2)c(C(=O)OCC)c1C,5%,.,.,-7%[59 µM],4%
Cc1ccc2cccc(S(=O)(=O)Nc3ccc4c(c3)OCO4)c2n1,15%[11.4 µM],20%,?,?,50µM*
c1ccc(OCc2nnc3n2N=C(c2ccccc2)CS3)cc1,.,?,-14%[11.4 µM],7.9µM*,.
